Most compounds without a hit are left out; they make up all but 9.2% or so of the library.
Rab9 prom act = qHTS Assay for Rab9 Promoter Activators; Huh7 Rab9 promoter-luciferase reporter, luminescence, 24 h; 320,000 compounds, 2.8% hits; AID 485297, 2010; Potency, µM (top dose mostly 9.22 µM), for inactives: at the top dose activation, negative = inhibition, hits mostly activators; further: % of control where 0% means no effect; nearly all actives have a fitted effect of over 60% in size
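Measured in stably transfected Huh7 cells bearing a Rab9 promoter–luciferase construct: 24 h compound treatment at 37 °C, followed by luminescence detection.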
NPC1 promoter act = qHTS Assay for NPC1 Promoter Activators | 320,000 compounds, 2.4% hits | Huh7 NPC1 promoter luciferase reporter, 24 h | Potency, µM (doses to about 9.22 µM), for the others: top-dose activation, hits mostly activators; further: % of control where 0% means no effect; nearly all actives have a fitted effect of over 60% in size
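Huh7 cells stably carrying NPC1 promoter–luciferase, plated in Opti-MEM with 10% FBS for 2 h, were exposed to compound in DMSO for 24 h at 37 °C; luciferase reagent was added for 10 min and luminescence read.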
SMN2 splice enh = qHTS Assay for Enhancers of SMN2 Splice Variant Expression | HEK293 SMN2-luciferase splicing reporter, luminescence, 30-36 h | Potency, µM (series often up to 46.1 µM), without a hit: at the highest dose activity change, positive = activation, hits mostly activators | 210,000 compounds, 2.8% hits; further: % of control where 0% means no effect; nearly all actives have a fitted effect of over 55% in size
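qHTS luciferase splicing reporter: luminescence rises when SMN2 exon 7 is included in transfected HEK293 cells. Compound exposure lasted 30-36 h at 37C, with 4.5 mM final sodium butyrate as control, followed by a ONE-Glo read.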
ELG1 repair inh = qHTS screen for small molecules that inhibit ELG1-dependent DNA repair in human embryonic kidney (HEK293T) cells expressing luciferase-tagged ELG1 | HEK293T ELG1-luciferase reporter, luminescence, 16 h; DNA damage induced by 5-fluorouridine | Potency, µM (series often up to 46.1 µM), for the others: at the top dose activity change, negative = inhibition, most hits filed as inhibitors | 330,000 compounds, 2.3% hits; further: on the % scale 0 is the no-effect control and ±100 the full control effect; nearly all actives have a fitted effect of over 55% in size
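In this reporter screen, reduction of luminescence relative to DMSO vehicle indicated activity. Compounds and 5-fluorouridine were added together to 2,000 cells per well, incubated for 16 hr at 37 °C, then developed with ONE-Glo.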
ELG1 genotox = qHTS screen for small molecules that induce genotoxicity in human embryonic kidney (HEK293T) cells expressing luciferase-tagged ELG1. HEK293T ELG1-luciferase reporter, luminescence, 16 h. Potency, µM (titrated, usually from 46 µM), for inactives: at the highest dose activity change, positive = activation, most hits filed as activators. 330,000 compounds, 1.3% hits; further: % of control where 0% means no effect; nearly all actives have a fitted effect of over 60% in size
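HEK293T cells expressing luciferase-tagged ELG1 were exposed to compound or DMSO vehicle for 16 hr at 37 °C and 5% CO2. Luciferase activity was then measured with ONE-Glo after 30 min at room temperature.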
FLuc counter = qHTS profiling assay for firefly luciferase inhibitor/activator using purifed enzyme and Km concentrations of substrates (counterscreen for miR-21 project); Luciferin 4-monooxygenase (Photinus pyralis), P08659; purified FLuc, Km substrates, luminescence inhibition; Potency, µM (series often up to 57.5 µM), for inactives: at the top dose activity change, negative = inhibition, hits mostly inhibitors; 360,000 compounds, 6.9% hits; AID 588342, 2011;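 further: plate controls were vehicle for no effect and reference inhibitor for full effect; nearly all actives have a fitted effect of over 55% in size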
Target sequence (P08659 whole entry, looked up): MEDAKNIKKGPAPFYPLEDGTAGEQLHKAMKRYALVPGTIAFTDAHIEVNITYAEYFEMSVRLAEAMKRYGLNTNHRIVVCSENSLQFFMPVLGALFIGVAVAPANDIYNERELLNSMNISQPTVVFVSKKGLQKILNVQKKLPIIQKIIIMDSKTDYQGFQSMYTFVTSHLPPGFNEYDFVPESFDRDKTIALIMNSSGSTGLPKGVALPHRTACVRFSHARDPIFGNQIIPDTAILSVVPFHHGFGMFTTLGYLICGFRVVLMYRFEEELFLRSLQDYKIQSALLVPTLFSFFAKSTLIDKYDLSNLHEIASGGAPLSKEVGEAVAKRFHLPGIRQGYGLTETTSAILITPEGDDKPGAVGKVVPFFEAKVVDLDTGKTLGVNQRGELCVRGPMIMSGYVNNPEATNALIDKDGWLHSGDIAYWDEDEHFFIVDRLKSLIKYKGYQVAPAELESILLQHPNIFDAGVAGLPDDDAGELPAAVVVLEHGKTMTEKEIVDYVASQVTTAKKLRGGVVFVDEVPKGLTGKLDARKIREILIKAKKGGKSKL
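Purified P. pyralis luciferase, 10 nM final, with Km-level 10 uM D-luciferin and 10 uM ATP in 50 mM Tris acetate pH 7.5, 10 mM Mg acetate, 0.01% Tween-20, 0.05% BSA; 6-point qHTS titration about 60 µM downward; luminescence read.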
* marks the source's active call; other numbers are inactive results; ? = inconclusive; · = no result shown; [ ] = dose if it differs, or a comment. The call rests on the fitted dose curve; in most records, active means well fitted curve in the direction sought with a large enough effect; inconclusive means small, poorly fitted or top-dose-only effect, or another doubt; inactive means no such curve, though single readings can be large; an effect the other way counts as inactive or inconclusive. Potency means the concentration at half of the fitted maximal effect.

SMILES	Rab9 prom act	NPC1 promoter act	SMN2 splice enh	ELG1 repair inh	ELG1 genotox	FLuc counter
COc1cc(/C=N/NC(=O)c2ccc3ccccc3c2)ccc1Oc1ccc([N+](=O)[O-])cn1	-6.4%	-6.6%	-33.9%	16.4µM*	-9.3%	-8.8%
Cc1ccc(S(=O)(=O)c2cnc(SCC(=O)Nc3ccc4c(c3)OCCO4)[nH]c2=O)cc1Cl	·	·	·	·	·	10.7µM*
O=C(Nc1ccc2c(c1)nc1n2CCSC1)c1ccccc1	3.55µM*	?	11.2µM*	?	?	10.7µM*
CCOc1ccc(Nc2oc(-c3ccc(COc4ccc(C)cc4)o3)nc2C#N)cc1	·	·	·	·	·	-8.7%
CC(C)CCOC(=O)/C=C/c1ccccc1	·	·	-2.3%	·	·	·
CC(=O)Nc1cccc(/C(C)=N/NC(=O)c2cccs2)c1	2.3%	0.5%	?	?	?	19µM*
O=C(Nc1ccc(NC(=O)c2ccco2)nc1)c1cccnc1	2µM*	2.24µM*	11.2µM*	?	?	10.7µM*
Cc1[nH]nc(Sc2ccccn2)c1[N+](=O)[O-]	-4.5%	-2.1%	11.9%	26.1%	2.0%	-1.5%
Cc1ccnc(NC(=O)c2ccc(S(=O)(=O)N3CCCCC3)cc2)c1	0.9%	3.2%	·	-8.3%	-1.0%	-9.4%
COc1ccc(NC(=O)CN2CCCN(S(=O)(=O)c3ccc(Br)cc3)CC2)c(OC)c1	·	·	-27.7%	·	·	-8.1%
Cc1cc(O)c(C(=O)Cc2csc(C)n2)c(O)c1	3.98µM*	?	?	?	?	26.9µM*
COc1cc(NC(=O)CN2C(=O)COc3ccc(S(=O)(=O)N4CCOCC4)cc32)cc(OC)c1	3.2%	0.5%	·	5.3%	0.2%[9.26 µM]	-0.4%
O=c1c2ccccc2nnn1CSc1nnc2ccccn12	3.16µM*	3.55µM*	12.6µM*	?	18.4µM*	15.1µM*
COc1ccc(/C=N/N2C(=N)SCC2=O)cc1	18.8%	?	·	?	?	3.38µM*
O=C1Cc2ccccc2N1c1ccccc1	4.2%	2.7%	4.6%	4.0%	-7.0%	2.1%
O=C1CCCc2nc(N3CCCCC3)sc21	27.8%	17.7%	?	?	20.6µM*	?
CC(=O)Nc1ccc(Nc2ccccc2)cc1	1.8%	2.4%	·	?	6.6%	-20.5%
Cc1cc(F)ccc1NC(=O)c1sc2nc(-c3cccs3)ccc2c1N	·	·	10µM*	·	·	2.7%
Cc1cc(C(=O)COC(=O)c2ccc(NC(=O)CC#N)cc2)c(C)n1-c1ccc(OC(F)F)cc1	·	·	·	?	-3.6%	·
CN=C1NN=C(c2cc(C)n(-c3c(C)n(C)n(-c4ccccc4)c3=O)c2C)CS1	-3.2%	-0.3%	-1.8%	9.2%	0.6%	-1.3%
CC(C)(C)c1cc(NCCCn2ccnc2)n2ncc(-c3ccc(Cl)cc3)c2n1	29.2%	21.9%	5.9%	?	-4.2%	26.9µM*
COc1ccc(C2=NN(C(=O)CSc3ncccn3)C(c3cccc(OC)c3OC)C2)cc1 (centres undefined)	1.3%	1.0%	-3.9%	?	-1.8%	-2.5%
CCOC(=O)c1sc(NC(=O)CNCc2ccccn2)c(C(=O)OCC)c1C	-6.7%	-0.7%	·	11.6µM*	-10.1%	2.1%
O=C1C=CC(=O)N1c1ccc(OC(F)F)cc1	-28.0%	-20.1%	-3.3%	20.6µM*	-6.2%	?
O=C1CCCC2=C1C(c1ccco1)Nc1ccc3ccccc3c12 (centres undefined)	2.7%	0.6%	-12.6%	-13.7%	1.2%	?
SMILES	Rab9 prom act	NPC1 promoter act	SMN2 splice enh	ELG1 repair inh	ELG1 genotox	FLuc counter
COc1ccc(NC(=O)c2sc3nc[nH]c(=O)c3c2C)cc1Cl	·	·	·	·	·	-14.2%
COc1ccc(C(=O)Nc2cc(Cl)ccc2OC(=O)c2ccc(OC)cc2)cc1	?	3.55µM*	23.5%	?	?	?
Cc1ccc(Nc2nnc(SCC(=O)Nc3ccccc3[N+](=O)[O-])s2)cc1	4.7%	6.7%	3.3%	-5.6%	2.5%	?
COc1ccc(N=C2SCC(=O)N2Cc2ccccc2)cc1	-0.9%	-2.0%	-13.3%	?	9.0%	-10.4%
Cc1nc(Nc2ccc(S(N)(=O)=O)cc2)sc1C(=O)Nc1ccccc1	-1.0%	-5.0%	-5.9%	7.1%	-4.3%	-0.8%
O=C(c1ccc(Cl)cc1)C1CCN(CC(=O)N2CCCCC2)CC1	-3.6%	0.8%	·	2.2%	1.7%	0.1%
CCOC(=O)CSc1ncnc2c(C(=O)OCC)c3n(c12)CCC3	-8.8%	-3.3%	0.1%	-0.7%	4.8%	?
COc1ccc2oc(=O)c(-c3nc(-c4ccc(C)c(C)c4)cs3)cc2c1	·	·	·	·	·	-10.5%
COC(=O)[C@H](CCSC)NC(=O)c1cccnc1SC	-3.5%	-0.3%	·	-0.1%	-3.4%	-2.4%
CCOc1ccc(NC(=O)c2ccc(F)c(S(=O)(=O)N3CCN(c4ccccn4)CC3)c2)cc1	-14.7%	-9.4%	-53.0%	9.2µM*	-0.5%	-12.4%
Cc1ccc(Cl)cc1NC(=O)c1cc(NC(=O)C2CCCCC2C(=O)O)ccc1N1CCOCC1 (centres undefined)	4.6%	-3.4%	·	-5.1%	-4.8%	1.1%
CCn1cc(C(=O)NCc2ccco2)c(=O)c2cc(S(=O)(=O)N3CCCCCC3)ccc21	-1.7%	-4.9%	-15.0%	4.61µM*	-7.4%	-12.6%
Cc1ccc(S(=O)(=O)Nc2nc3ccccc3s2)cc1	0.6%	-0.4%	17.1%	-1.4%	0.6%	1.0%
CN(C)S(=O)(=O)c1ccc(NC(=O)CSc2nc3ccccc3n2-c2ccccc2)cc1	-17.6%	-6.6%	-66.2%	?	-2.9%	4.0%
C[C@H](CO)N1C[C@H](C)[C@@H](CN(C)C(=O)Nc2ccc(C(F)(F)F)cc2)Oc2c(NC(=O)Nc3ccc(C(F)(F)F)cc3)cccc2C1=O	·	·	·	16.4µM*	-7.0%	·
CC(=O)Nc1ccc2c(c1)OCO2	0.6%	-3.2%	5.8%	5.7%	-0.7%	-2.2%
COc1ccc(CC(=O)Nc2nc(-c3ccccc3)c(C(C)=O)s2)cc1OC	-9.7%	-0.5%	·	18.3µM*	-2.2%	-1.7%
COc1ccc(CNC(=O)c2cnc3sc4cc(OC)ccc4n3c2=O)cc1	·	·	7.1%	·	·	4.0%
CCN(CC)S(=O)(=O)c1nnc(NC(=O)c2ccc(C)cc2)s1	·	·	·	·	·	-16.4%
CCn1c(C)cc(/C=C2/SC(=O)N(C(C)C(=O)OC)C2=O)c1C (centres undefined)	3.98µM*	3.16µM*	·	?	?	6.01µM*
Cc1cccc(NC(=O)C(=O)NCCCc2ccccc2)c1	?	?	10µM*	?	23.4%	?

Source: PubChem BioAssay
